For 14 molecules, growth results are on record in PubChem BioAssay (NCI).

Some test systems named below: NCI-H23 lung; NCI-H322M lung; HOP-62 NSCLC; NCI-H460 lung; HOP-92 NSCLC; NCI-H522 lung; A549/ATCC NSCLC; 786-0 renal; COLO 205 colon; DU-145 prostate.
Common to all, as to test: NCI-60 one-dose screen, 48 h (100 = growth as untreated, 0 = no growth, -100 = all killed)
Holding throughout (conditions): 10 µM unless noted

Compounds without any hit were thinned out: in the full panel of roughly 83,000, 20% have a hit.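 Percent growth is the endpoint: 0 to 100 indicates growth inhibition (40 means 60% inhibition), 0 means no net growth, and negative values indicate cell death.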 Values without a mark were called inactive. The source made the active and inactive calls. Rule for the calls: active = growth percent below 10; inactive = the rest.

Consider `O=c1c2cc(F)cc(Cl)c2sc2c(Cl)nc3ccccc3c12`, for which the growth with NCI-H23 lung was 90.5%; with NCI-H322M lung, 97.8%; in the test with HOP-62 NSCLC, 89.4%; with NCI-H460 lung, 100%; in the test with HOP-92 NSCLC, 99.3%; in the test on NCI-H522 lung it was 77%. Moreover, the growth in the test with A549/ATCC NSCLC is 111%; with 786-0 renal, 110%; with COLO 205 colon, 116%; in the test with DU-145 prostate, 109%.
With `O=C(NC1CCN(Cc2ccccc2)CC1)c1cc2nc(-c3ccc(Cl)s3)cc(C(F)(F)F)n2n1`, the growth in the test on NCI-H23 lung was 90.8%; in the test with NCI-H322M lung it was 113%; with HOP-62 NSCLC, 70.7%; in the test on NCI-H460 lung, 26.6%; in the test on HOP-92 NSCLC it was 51.9%; with NCI-H522 lung, -31.9% (active). Also, the growth with A549/ATCC NSCLC is 81.9%; with 786-0 renal, 102%; with COLO 205 colon, -48.6% (active); with DU-145 prostate it was 83.3%.
On to `CCOC(=O)c1ccc2[nH]c(-c3ccccc3)cc(=O)c2c1`, for which the growth in the test on NCI-H23 lung is 99.7%; with NCI-H322M lung, 98.2%; with HOP-62 NSCLC it was 106%; with NCI-H460 lung it was 101%; with HOP-92 NSCLC, 92.5%; in the test with NCI-H522 lung, 101%. The growth in the test on A549/ATCC NSCLC was 95.7%; in the test on 786-0 renal, 104%; in the test with COLO 205 colon, 109%; in the test on DU-145 prostate, 103%.
For `COc1ccc(OC)c(N(CCN2C(=O)c3ccccc3C2=O)C(=O)CCl)c1`, the growth in the test on NCI-H23 lung was 32.1%; in the test on NCI-H322M lung it was 97.7%; in the test on HOP-62 NSCLC it was -3% (active); with NCI-H460 lung, 90.3%; in the test on HOP-92 NSCLC, -11.4% (active); with NCI-H522 lung, -73.3% (active). Besides, the growth in the test on A549/ATCC NSCLC is 76%; in the test with 786-0 renal, 38.6%; in the test with COLO 205 colon it was 80.6%; in the test with DU-145 prostate, 86.1%.
Consider `COc1ccc(-c2cn[nH]c2-c2cc(OC)c(OC)c(OC)c2)cc1OCc1ccccc1`, for which the growth in the test with NCI-H23 lung is 33.2%; in the test with NCI-H322M lung, 49.1%; in the test on HOP-62 NSCLC, 27.7%; in the test on NCI-H460 lung, 12.2%; in the test with HOP-92 NSCLC, 31.4%; in the test with NCI-H522 lung, -19.7% (active). The growth in the test on A549/ATCC NSCLC is 37.7%; in the test with 786-0 renal, 21.5%; with COLO 205 colon it was 104%; in the test with DU-145 prostate, 65.2%.
Take `COc1ccc(/C=C2\SC(=Nc3ccccc3)NC2=O)cc1`: the growth in the test on NCI-H23 lung is 21.6%; in the test on NCI-H322M lung it was -53.9% (active); in the test with HOP-62 NSCLC it was -95.3% (active); with NCI-H460 lung, -79.4% (active); in the test with HOP-92 NSCLC, -64.5% (active); in the test on NCI-H522 lung, -85.6% (active). Besides, the growth with A549/ATCC NSCLC was -74.8% (active); in the test with 786-0 renal it was -92.8% (active); in the test with COLO 205 colon it was -94.3% (active); in the test on DU-145 prostate it was -50.8% (active).
With `O=C(Nc1ccc(Br)cc1F)c1cc(F)ccc1O`, the growth with NCI-H23 lung was 3.95% (active); in the test on NCI-H322M lung, 10.4%; in the test on HOP-62 NSCLC it was 2.13% (active); in the test on NCI-H460 lung, 3.38% (active); with HOP-92 NSCLC it was -11.3% (active); in the test on NCI-H522 lung, -1.14% (active). For the same molecule, the growth in the test on A549/ATCC NSCLC is 9.75% (active); in the test with 786-0 renal, -4.66% (active); with COLO 205 colon it was 16.2%; in the test on DU-145 prostate, 15.4%.
`COc1ccc(/C=C2\CCC/C(=C\c3ccc(OC)c(OC)c3)C2=O)cc1OC`: the growth in the test on NCI-H23 lung was 21.6%; in the test with NCI-H322M lung, 45.4%; in the test with HOP-62 NSCLC, 28.5%; in the test with NCI-H460 lung, -46.5% (active); in the test with HOP-92 NSCLC it was 106%; in the test with NCI-H522 lung, -14% (active). For the same molecule, the growth in the test on A549/ATCC NSCLC is 13.8%; in the test on 786-0 renal it was 0.0865% (active); in the test with COLO 205 colon, 22.6%; in the test on DU-145 prostate, -33.9% (active).
As to `CCCN1CCN(c2ccc3nc(-c4ccc5nc(-c6cc(OC)ccc6OC)[nH]c5c4)[nH]c3c2)CC1`, the growth is 103% with NCI-H23 lung; 115% in the test with NCI-H322M lung; 117% in the test on HOP-62 NSCLC; 100% with NCI-H460 lung; 110% with HOP-92 NSCLC; 113% with NCI-H522 lung. Besides, the growth in the test with A549/ATCC NSCLC is 115%; in the test on 786-0 renal, 101%; with DU-145 prostate, 114%.
With `CN1C(=O)N(C)C2C1NN=c1s/c(=C\c3c[nH]c4ccccc34)c(=O)n12` (stereo not drawn), the growth in the test on NCI-H23 lung is 38.7%; in the test with NCI-H322M lung it was 50.4%; in the test with HOP-62 NSCLC, 49.2%; in the test on NCI-H460 lung, 1.56% (active); with HOP-92 NSCLC it was 114%; in the test on NCI-H522 lung it was 11.5%. Besides, the growth in the test with A549/ATCC NSCLC was 24.3%; in the test on 786-0 renal it was 23.4%; with COLO 205 colon it was -53.4% (active); in the test on DU-145 prostate, 5.09% (active).
For the molecule `CCOC(=O)c1cc2c(n1Cc1ccccc1OC)-c1oncc1CCC2`, the growth is 45.3% in the test with NCI-H23 lung; 86% with NCI-H322M lung; 45.3% in the test with HOP-62 NSCLC; 18.4% in the test on NCI-H460 lung; 57% in the test with HOP-92 NSCLC; 19.2% with NCI-H522 lung. Moreover, the growth with A549/ATCC NSCLC is 36.6%; in the test with 786-0 renal it was 49.6%; with COLO 205 colon, 2.53% (active); in the test with DU-145 prostate, 33.2%.
Consider `Clc1ccc(Nc2scc3[n+]2CCC3)cc1`, for which the growth in the test with NCI-H23 lung is 92.7%; in the test on NCI-H322M lung it was 101%; in the test with HOP-62 NSCLC it was 99.8%; with NCI-H460 lung, 102%; with HOP-92 NSCLC it was 81%; in the test with NCI-H522 lung, 93.5%. For the same molecule, the growth in the test on A549/ATCC NSCLC was 92.4%; with 786-0 renal it was 94.9%; with COLO 205 colon, 120%; with DU-145 prostate it was 101%.
`O=C(Nc1ccc(F)cc1F)c1cc(Cl)ccc1O`: the growth was 5.18% (active) with NCI-H23 lung; 5.61% (active) in the test with NCI-H322M lung; 3.07% (active) in the test with HOP-62 NSCLC; 7.22% (active) in the test with NCI-H460 lung; -20.5% (active) in the test with HOP-92 NSCLC; -28.2% (active) in the test on NCI-H522 lung. Also, the growth is 6.37% (active) in the test with A549/ATCC NSCLC, 2.83% (active) with 786-0 renal, 9.45% (active) with COLO 205 colon and 18% in the test with DU-145 prostate.
For `CNCCNc1nc2ccccc2c2c(=O)c3cc(F)ccc3sc12`, the growth was 90.9% with NCI-H23 lung; 42.4% with NCI-H322M lung; 46% in the test with HOP-62 NSCLC; -65.8% (active) in the test on NCI-H460 lung; 19.2% in the test on HOP-92 NSCLC; 33.8% in the test on NCI-H522 lung. Moreover, the growth in the test on A549/ATCC NSCLC is -56.3% (active); in the test with 786-0 renal, 42.5%; in the test on DU-145 prostate it was 12%.
